# Results from PubChem BioAssay (NCI).
# The panel holds about 79,000 compounds, 15% with a hit somewhere; the sample as a whole holds those more often. A number with no mark means an inactive call. Activity calls are given as the source filed them. No stated cut-off is given here; in the data, active means growth inhibition above about 70%; inactive means the rest.
# What was measured:
# [1] = NCI Yeast Anticancer Drug Screen. Data for the rad14 strain (AID 159);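 further: 0% = growth of vehicle-treated control cultures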; settings: S. cerevisiae rad14 strain growth inhibition, hits give high values
# In short: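 Vehicle-treated cultures served as the baseline for growth inhibition of a DNA repair-mutant yeast strain exposed to each compound.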
# [2] = NCI Yeast Anticancer Drug Screen. Data for the sgs1 mgt1 strain (AID 161);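 further: 0% = growth of cultures given vehicle only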; settings: S. cerevisiae sgs1 mgt1 strain, hits give high values
# In short: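 Inhibition of yeast growth, normalised to vehicle-treated controls, is reported for a strain bearing genetic alterations in DNA damage repair.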
# [3] = NCI Yeast Anticancer Drug Screen. Data for the CLN2oe strain (AID 163);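 further: 0% = growth of vehicle-only control cultures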; settings: S. cerevisiae CLN2oe strain, hits give high values
# In short: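 Read-out: yeast growth inhibition, expressed relative to vehicle-only controls. The strain bears an engineered cell-cycle alteration.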
# [4] = NCI Yeast Anticancer Drug Screen. Data for the cln2 rad14 strain (AID 165);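 further: 0% = growth equal to vehicle treated cultures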; settings: S. cerevisiae cln2 rad14 strain, hits give high values
# In short: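 cln2 rad14 yeast strain; compound exposure; growth inhibition read vs vehicle controls.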
# [5] = NCI Yeast Anticancer Drug Screen. Data for the bub3 strain (AID 167); settings: S. cerevisiae bub3 mutant strain, hits give high values
# In short: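 Inhibition values come from growth of compound-treated mutant yeast normalised to vehicle-treated controls.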
# [6] = NCI Yeast Anticancer Drug Screen. Data for the wt2 strain (AID 169);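 further: 0% = growth of vehicle-treated yeast cultures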; settings: S. cerevisiae wt2 strain growth inhibition, hits give high values
# In short: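 Read-out: growth inhibition versus vehicle-treated control cultures after compound exposure of the yeast strain.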
# [7] = NCI Yeast Anticancer Drug Screen. Data for the mlh1 strain (AID 171);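 further: 0% = growth of vehicle-treated control cultures of the same strain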; settings: S. cerevisiae mlh1 strain growth inhibition, hits give high values
# In short: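 Read-out: growth inhibition versus vehicle controls. Strain: engineered yeast with a defined DNA repair or cell cycle defect, compound-treated.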
# [8] = NCI Yeast Anticancer Drug Screen. Data for the sgs1 strain (AID 173);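 further: 0% = growth of vehicle-only control cultures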; settings: S. cerevisiae sgs1 mutant, hits give high values
# In short: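 Read-out: yeast growth inhibition relative to vehicle controls, following compound exposure of a strain with a defined DNA repair/cell cycle alteration.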
# [9] = NCI Yeast Anticancer Drug Screen. Data for the mlh1 rad18 strain (AID 175); settings: S. cerevisiae mlh1 rad18 strain growth inhibition, hits give high values
# In short: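 Yeast w/ defined DNA-repair lesions; compound exposure; growth vs vehicle controls → % inhibition.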
# [10] = NCI Yeast Anticancer Drug Screen. Data for the rad18 strain (AID 177); settings: S. cerevisiae rad18 mutant growth inhibition, hits give high values
# In short: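 Readout: growth inhibition vs vehicle controls. Cells: genetically altered yeast strain, DNA repair defect.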
# [11] = NCI Yeast Anticancer Drug Screen. Data for the wt1 strain (AID 149);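 further: 0% = growth of vehicle-treated wt1 cultures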; settings: S. cerevisiae wt1 strain (SPY 50644) growth inhibition, hits give high values
# In short: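 Vehicle-normalised growth inhibition; strain wt1; compound exposure.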
# [12] = NCI Yeast Anticancer Drug Screen. Data for the mgt1 strain (AID 153); settings: S. cerevisiae mgt1 mutant growth inhibition, hits give high values
# In short: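 mgt1 yeast grown with test compound; read-out is growth inhibition versus vehicle-treated cultures.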
# [13] = NCI Yeast Anticancer Drug Screen. Data for the rad50 strain (AID 155);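 further: 0% = growth of vehicle-only cultures of the same strain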; settings: S. cerevisiae rad50 strain growth inhibition, hits give high values
# In short: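 A DNA repair-deficient yeast mutant serves as the test organism; compound-induced growth inhibition is calculated against vehicle-treated cells.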
# [14] = NCI Yeast Anticancer Drug Screen. Data for the mec2-1 strain (AID 157); settings: S. cerevisiae mec2-1 strain, hits give high values
# In short: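 Yeast mec2-1 mutant treated with compound. Readout: growth inhibition vs vehicle controls.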
# [15] = at 5.0 µM (retest, dose inferred, filed as 0.5)
# [16] = at 50.0 µM (retest, dose inferred, filed as 5.0)
structure (smiles),measurement,setting,value
CN(C)N=Nc1ccc(NC=O)cc1,growth inhibition,[1]; at 100.0 µM,98% (active)
same,growth inhibition,[2]; [15],-7%
same,growth inhibition,[2]; [16],-44%
same,growth inhibition,[2]; at 50.0 µM,66.2%
same,growth inhibition,[3]; at 1.2 µM,31%
same,growth inhibition,[3]; at 3.7 µM,27%
same,growth inhibition,[3]; at 11.0 µM,49%
same,growth inhibition,[3]; at 33.0 µM,98% (active)
same,growth inhibition,[3]; at 100.0 µM,99% (active)
same,growth inhibition,[4]; [15],-7%
same,growth inhibition,[4]; [16],-19%
same,growth inhibition,[4]; at 50.0 µM,85.2% (active)
same,growth inhibition,[5]; at 1.2 µM,15%
same,growth inhibition,[5]; at 3.7 µM,18%
same,growth inhibition,[5]; [15],-3%
same,growth inhibition,[5]; at 11.0 µM,27%
same,growth inhibition,[5]; at 33.0 µM,94% (active)
same,growth inhibition,[5]; [16],-22%
same,growth inhibition,[5]; at 50.0 µM,78.7% (active)
same,growth inhibition,[5]; at 100.0 µM,99% (active)
same,growth inhibition,[6]; at 1.2 µM,18%
same,growth inhibition,[6]; at 3.7 µM,9%
same,growth inhibition,[6]; at 11.0 µM,14%
same,growth inhibition,[6]; at 33.0 µM,96% (active)
same,growth inhibition,[6]; at 100.0 µM,99% (active)
same,growth inhibition,[7]; at 1.2 µM,2%
same,growth inhibition,[7]; at 3.7 µM,-7%
same,growth inhibition,[7]; at 11.0 µM,6%
same,growth inhibition,[7]; at 33.0 µM,91% (active)
same,growth inhibition,[7]; at 100.0 µM,99% (active)
same,growth inhibition,[8]; at 1.2 µM,2%
same,growth inhibition,[8]; at 3.7 µM,-5%
same,growth inhibition,[8]; at 11.0 µM,8%
same,growth inhibition,[8]; at 33.0 µM,93% (active)
same,growth inhibition,[8]; at 100.0 µM,99% (active)
same,growth inhibition,[9]; [15],32%
same,growth inhibition,[9]; [16],65%
same,growth inhibition,[9]; at 50.0 µM,87.4% (active)
same,growth inhibition,[10]; at 1.2 µM,19%
same,growth inhibition,[10]; at 3.7 µM,24%
same,growth inhibition,[10]; at 11.0 µM,35%
same,growth inhibition,[10]; at 33.0 µM,98% (active)
same,growth inhibition,[10]; at 100.0 µM,99% (active)
CN(C)CCNC(=O)c1cccc2nc3c(ccc4ccccc43)nc12,growth inhibition,[11]; at 1.2 µM,-3%
same,growth inhibition,[11]; at 3.7 µM,-2%
same,growth inhibition,[11]; at 11.0 µM,2%
same,growth inhibition,[11]; at 33.0 µM,17%
same,growth inhibition,[11]; at 100.0 µM,85% (active)
same,growth inhibition,[12]; at 1.2 µM,-1%
same,growth inhibition,[12]; at 3.7 µM,-1%
same,growth inhibition,[12]; at 11.0 µM,1%
same,growth inhibition,[12]; at 33.0 µM,31%
same,growth inhibition,[12]; at 100.0 µM,99% (active)
same,growth inhibition,[13]; at 1.2 µM,3%
same,growth inhibition,[13]; at 3.7 µM,26%
same,growth inhibition,[13]; [15],13%
same,growth inhibition,[13]; at 11.0 µM,67%
same,growth inhibition,[13]; at 33.0 µM,91% (active)
same,growth inhibition,[13]; [16],94% (active)
same,growth inhibition,[13]; at 50.0 µM,90% (active)
same,growth inhibition,[13]; at 100.0 µM,98% (active)
same,growth inhibition,[14]; at 1.2 µM,-1%
same,growth inhibition,[14]; at 3.7 µM,2%
same,growth inhibition,[14]; [15],5%
same,growth inhibition,[14]; at 11.0 µM,10%
same,growth inhibition,[14]; at 33.0 µM,25%
same,growth inhibition,[14]; [16],23%
same,growth inhibition,[14]; at 50.0 µM,73.8% (active)
same,growth inhibition,[14]; at 100.0 µM,94% (active)
same,growth inhibition,[1]; at 1.2 µM,-2%
same,growth inhibition,[1]; at 3.7 µM,2%
same,growth inhibition,[1]; at 11.0 µM,14%
same,growth inhibition,[1]; at 33.0 µM,50%
same,growth inhibition,[1]; at 100.0 µM,99% (active)
same,growth inhibition,[2]; [15],3%
same,growth inhibition,[2]; [16],37%
same,growth inhibition,[2]; at 50.0 µM,40.2%
same,growth inhibition,[3]; at 1.2 µM,-5%
same,growth inhibition,[3]; at 3.7 µM,-1%
same,growth inhibition,[3]; at 11.0 µM,-2%
same,growth inhibition,[3]; at 33.0 µM,18%
same,growth inhibition,[3]; at 100.0 µM,72% (active)
same,growth inhibition,[5]; at 1.2 µM,1%
same,growth inhibition,[5]; at 3.7 µM,3%
same,growth inhibition,[5]; [15],-40%
same,growth inhibition,[5]; at 11.0 µM,5%
same,growth inhibition,[5]; at 33.0 µM,24%
same,growth inhibition,[5]; [16],43%
same,growth inhibition,[5]; at 50.0 µM,24.1%
same,growth inhibition,[5]; at 100.0 µM,97% (active)
same,growth inhibition,[6]; at 1.2 µM,-2%
same,growth inhibition,[6]; at 3.7 µM,6%
same,growth inhibition,[6]; at 11.0 µM,-2%
same,growth inhibition,[6]; at 33.0 µM,13%
same,growth inhibition,[6]; at 100.0 µM,92% (active)
same,growth inhibition,[8]; at 1.2 µM,-4%
same,growth inhibition,[8]; at 3.7 µM,-4%
same,growth inhibition,[8]; at 11.0 µM,1%
same,growth inhibition,[8]; at 33.0 µM,30%
same,growth inhibition,[8]; at 100.0 µM,98% (active)
same,growth inhibition,[10]; at 1.2 µM,-2%
same,growth inhibition,[10]; at 3.7 µM,2%
same,growth inhibition,[10]; at 11.0 µM,11%
same,growth inhibition,[10]; at 33.0 µM,61%
same,growth inhibition,[10]; at 100.0 µM,99% (active)
O=C1C(C(O)(C(F)(F)F)C(F)(F)F)CCC1C(O)(C(F)(F)F)C(F)(F)F (stereo not given),growth inhibition,[11]; at 1.2 µM,3%
same,growth inhibition,[11]; at 3.7 µM,6%
same,growth inhibition,[11]; at 11.0 µM,8%
same,growth inhibition,[11]; at 33.0 µM,19%
same,growth inhibition,[11]; at 100.0 µM,33%
same,growth inhibition,[12]; at 1.2 µM,1%
same,growth inhibition,[12]; at 3.7 µM,2%
same,growth inhibition,[12]; at 11.0 µM,8%
same,growth inhibition,[12]; at 33.0 µM,9%
same,growth inhibition,[12]; at 100.0 µM,34%
same,growth inhibition,[13]; at 1.2 µM,-4%
same,growth inhibition,[13]; at 3.7 µM,-14%
same,growth inhibition,[13]; [15],2%
same,growth inhibition,[13]; at 11.0 µM,-22%
same,growth inhibition,[13]; at 33.0 µM,3%
same,growth inhibition,[13]; [16],33%
same,growth inhibition,[13]; at 50.0 µM,22.3%
same,growth inhibition,[13]; at 100.0 µM,30%
same,growth inhibition,[14]; at 1.2 µM,7%
same,growth inhibition,[14]; at 3.7 µM,8%
same,growth inhibition,[14]; [15],9%
same,growth inhibition,[14]; at 11.0 µM,10%
same,growth inhibition,[14]; at 33.0 µM,20%
same,growth inhibition,[14]; [16],26%
same,growth inhibition,[14]; at 50.0 µM,42.6%
same,growth inhibition,[14]; at 100.0 µM,32%
same,growth inhibition,[2]; [15],4%
same,growth inhibition,[2]; [16],54%
same,growth inhibition,[2]; at 50.0 µM,67.3%
same,growth inhibition,[3]; at 1.2 µM,5%
same,growth inhibition,[3]; at 3.7 µM,2%
same,growth inhibition,[3]; at 11.0 µM,8%
same,growth inhibition,[3]; at 33.0 µM,27%
same,growth inhibition,[3]; at 100.0 µM,42%
same,growth inhibition,[4]; [15],83% (active)
same,growth inhibition,[4]; [16],46%
same,growth inhibition,[4]; at 50.0 µM,14.2%
same,growth inhibition,[5]; at 1.2 µM,-1%
same,growth inhibition,[5]; at 3.7 µM,0%
same,growth inhibition,[5]; [15],-12%
same,growth inhibition,[5]; at 11.0 µM,0%
same,growth inhibition,[5]; at 33.0 µM,11%
same,growth inhibition,[5]; [16],32%
same,growth inhibition,[5]; at 50.0 µM,28.4%
same,growth inhibition,[5]; at 100.0 µM,24%
same,growth inhibition,[6]; at 1.2 µM,1%
same,growth inhibition,[6]; at 3.7 µM,4%
same,growth inhibition,[6]; at 11.0 µM,8%
same,growth inhibition,[6]; at 33.0 µM,23%
same,growth inhibition,[6]; at 100.0 µM,39%
same,growth inhibition,[7]; at 1.2 µM,5%
same,growth inhibition,[7]; at 3.7 µM,7%
same,growth inhibition,[7]; at 11.0 µM,11%
same,growth inhibition,[7]; at 33.0 µM,22%
same,growth inhibition,[7]; at 100.0 µM,33%
same,growth inhibition,[8]; at 1.2 µM,3%
same,growth inhibition,[8]; at 3.7 µM,8%
same,growth inhibition,[8]; at 11.0 µM,9%
same,growth inhibition,[8]; at 33.0 µM,28%
same,growth inhibition,[8]; at 100.0 µM,43%
same,growth inhibition,[10]; at 1.2 µM,4%
same,growth inhibition,[10]; at 3.7 µM,6%
same,growth inhibition,[10]; at 11.0 µM,3%
same,growth inhibition,[10]; at 33.0 µM,-2%
same,growth inhibition,[10]; at 100.0 µM,11%
